Screening data from PubChem.
KDM5B inhibitor – Primary screen for KDM5B Histone Demethylases FDH-coupled qHTS. KDM5B demethylase, FDH-coupled NADH fluorescence (FDH is formaldehyde dehydrogenase). AID 1347165, 2019. Potency, µM (highest dose often 57.7 µM), most hits filed as inhibitors. Lysine-specific demethylase 5B (Homo sapiens), Q9UGL1. actives 2.6% (n = 220,000); active = well fitted inhibition curve with a large enough effect; note: 0% is about no effect; nearly all actives have a fitted effect of over 70% in size
Target sequence (Q9UGL1 whole entry, looked up): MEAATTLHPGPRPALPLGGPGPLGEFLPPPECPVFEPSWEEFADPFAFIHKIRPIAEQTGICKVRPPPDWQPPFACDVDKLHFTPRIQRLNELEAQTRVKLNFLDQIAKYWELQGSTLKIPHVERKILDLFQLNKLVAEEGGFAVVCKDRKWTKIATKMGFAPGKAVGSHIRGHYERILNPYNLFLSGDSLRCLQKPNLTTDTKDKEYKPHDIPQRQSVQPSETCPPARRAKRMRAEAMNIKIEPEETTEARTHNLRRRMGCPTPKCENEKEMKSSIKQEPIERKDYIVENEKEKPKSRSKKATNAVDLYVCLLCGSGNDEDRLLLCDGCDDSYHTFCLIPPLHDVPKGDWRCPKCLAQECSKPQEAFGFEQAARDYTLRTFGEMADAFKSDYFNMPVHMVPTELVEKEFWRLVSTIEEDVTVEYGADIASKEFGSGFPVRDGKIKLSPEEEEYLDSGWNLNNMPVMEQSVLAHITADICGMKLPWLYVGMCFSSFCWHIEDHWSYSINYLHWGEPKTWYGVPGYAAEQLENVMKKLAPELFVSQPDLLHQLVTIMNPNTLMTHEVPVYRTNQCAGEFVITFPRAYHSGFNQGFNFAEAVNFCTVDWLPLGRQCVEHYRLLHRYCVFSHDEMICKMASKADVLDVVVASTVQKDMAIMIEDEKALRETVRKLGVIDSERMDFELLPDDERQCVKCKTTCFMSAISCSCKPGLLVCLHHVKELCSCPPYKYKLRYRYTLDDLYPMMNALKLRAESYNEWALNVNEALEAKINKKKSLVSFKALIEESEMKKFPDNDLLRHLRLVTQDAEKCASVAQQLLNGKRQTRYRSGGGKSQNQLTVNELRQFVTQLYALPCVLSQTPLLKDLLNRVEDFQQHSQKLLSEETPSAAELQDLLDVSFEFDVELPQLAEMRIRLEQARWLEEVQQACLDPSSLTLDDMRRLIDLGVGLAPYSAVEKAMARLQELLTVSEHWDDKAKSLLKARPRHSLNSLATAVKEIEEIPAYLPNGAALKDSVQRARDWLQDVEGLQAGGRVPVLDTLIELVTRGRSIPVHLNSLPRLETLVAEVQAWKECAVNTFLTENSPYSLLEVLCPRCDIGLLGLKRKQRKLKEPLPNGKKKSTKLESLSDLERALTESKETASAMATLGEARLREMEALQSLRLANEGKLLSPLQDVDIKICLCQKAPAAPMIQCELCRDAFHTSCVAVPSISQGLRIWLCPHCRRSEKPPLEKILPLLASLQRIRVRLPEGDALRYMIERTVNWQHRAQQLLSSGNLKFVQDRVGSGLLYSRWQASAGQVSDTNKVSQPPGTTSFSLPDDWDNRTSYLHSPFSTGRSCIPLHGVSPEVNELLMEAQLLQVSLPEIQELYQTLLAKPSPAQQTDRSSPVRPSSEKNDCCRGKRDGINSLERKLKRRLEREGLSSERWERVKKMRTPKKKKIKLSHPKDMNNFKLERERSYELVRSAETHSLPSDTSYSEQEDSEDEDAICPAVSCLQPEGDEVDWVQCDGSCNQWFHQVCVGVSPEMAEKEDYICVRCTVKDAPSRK
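Measured: NADH fluorescence change, 30 min, RT. System: KDM5BΔAP 200 nM final, H3K4me3 peptide, α-KG, Fe(II), ascorbate, NAD⁺ plus FDH, pH 7.5 HEPES. Compounds: titrated, 10 min pre-incubation with enzyme.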
* = called active by the depositor; i = inactive. Many of the other results were omitted from the sample, so hits are more common in it than they were. Potency is the fitted concentration of half-maximal effect.

SMILES | KDM5B inhibitor
CCNC(=O)N[C@@H]1C=C[C@@H](c2c(C)nn(-c3ccc(C(C)(C)C)cc3)c2C)C1 | i
Cc1ccccc1C(=O)OCc1nc(N)c2ccccc2n1 | i
Cc1nc2nc(C(F)(F)F)[nH]n2c(=O)c1Cc1ccccc1Cl | i
COCC(C)Nc1nccc(C2(c3ccccc3Cl)CCNCC2)n1 (stereo not drawn) | 22µM*
Cc1cccc(NC(=O)C2c3ccccc3C(=O)N(CC(C)C)C23CCCC3)n1 (stereo not drawn) | i
Cc1noc(-c2nc(-c3cccc(Cl)c3)no2)n1 | i
COCCN(C)C(=O)C1(C)CN(Cc2ccccc2)Cc2ccc(NCC(C)C)nc21 (stereo not drawn) | 32µM*
Cc1ccc(NC(=O)CCc2c(C)nn(-c3ccc(N4CCOCC4)nn3)c2C)c(C)c1 | i
CCCn1nc(C(=O)N2CCN(c3ccc(C(C)=O)cc3)CC2)c2ccccc2c1=O | i
Cc1ccc(C2=NC3(CCN(C(=O)c4ccc(F)c(F)c4)CC3)ON2)cc1 | i
Cc1nn2c(c1-c1ccccc1Oc1ccccc1)N(C(=O)c1ccnn1C)CCC2 | i
CCCn1c(C)cc(C(=O)CSc2n[nH]c(C3CC3)n2)c1C | i
O=C1Nc2ccccc2CC12CCN2Cc1ccc(C(F)(F)F)cc1 (stereo not drawn) | i
CC(C)c1ccc(C(=O)N2CCC(N3C(=O)CCC3C(=O)NCc3ccccc3)CC2)cc1 (stereo not drawn) | i
Cc1ccc(-c2ccc3nnc(CNC(=O)c4nccc5ccccc45)n3n2)cc1 | 32µM*
Cc1ccc(C(CNC(=O)c2cc(-c3ccccc3)on2)N2CCN(C)CC2)o1 (stereo not drawn) | i
O=C(CCc1ccccc1Cl)N1CCn2nc(Cc3ccccc3)cc2C1 | i
O=C(Nc1cccnc1)N1CCN(c2cnccn2)CC1 | i
Clc1ccc(-c2cnc(CN3CCN(c4ccccc4)CC3)o2)cc1 | i
COCC1(CNC(=O)c2cccc(OC)c2)C[C@@H](O)[C@@H](O)C1 (stereo partly drawn) | i
COc1cccc(F)c1-c1ncc2c(n1)OCCN(CC1CC1)C2=O | 28µM*
Nc1nccnc1C(=O)Nc1cccc(F)c1 | i
O=C(NCc1ccco1)N1CCC(OC2CCN(Cc3ccccc3)CC2)CC1 | i
CC(Oc1ccccc1)C(=O)N1CCC(n2cc(-c3nc(C(C)C)no3)nn2)CC1 (stereo not drawn) | i
Cc1cc(NC(=O)C(=O)c2c[nH]c3ccccc23)no1 | i
SMILES | KDM5B inhibitor
O=C(CCc1c[nH]c2ccccc12)NCc1cccc(Cl)c1 | i
CC(C)OCc1ccccc1CNS(=O)(=O)c1cc(F)cc(F)c1 | i
CSc1ccc(CNC(=O)CCc2conc2-c2cccc(C)c2)cc1 | i
CN(C)c1ccc(-c2ccnc(N[C@H]3CO[C@H]4[C@@H]3OC[C@H]4OC(=O)NCc3ccccc3)n2)cc1 | 28µM*
CC(C)n1c(SCc2nc3ccccc3c(=O)[nH]2)nnc1-c1ccco1 | i
O=C(NCCSc1ccc(Cl)cc1)NC1CC1 | i
COc1ccc(-c2[nH]ncc2-c2ccccc2)c(O)c1 | i
CN(C)C(=O)c1cc(-c2ccccc2F)cc2c1OCCN2Cc1cccnc1 | i
Cc1cc2oc(C(=O)N3CCC(Cc4ccccc4)CC3)cc(=O)c2cc1C | i
CCOC(=O)c1sc(CC(=O)Nc2ccccc2C)nc1C | i
CN(CCc1ccccc1)[C@@H]1[C@H](O)[C@H](CO)O[C@@H]1CNC(=O)c1cccc(F)c1 | i
COc1ccc(-c2[nH]nc3ncc(C(=O)NCc4ccc(F)cc4)nc23)c(C)c1 | i
COc1ccc(CCc2nc3nccc(-c4ccncc4)n3n2)cc1 | i
N#Cc1cccc(C(=O)N2CCN(c3oc(C4CC4)nc3C#N)CC2)c1 | i
Cc1ccc(C(=O)N2CCCC(c3nn[nH]n3)C2)cn1 (stereo not drawn) | 22µM*
COCc1ccc2c(c1)c(OC(C)(C)C(=O)NCC[S+](C)(=O)[O-])nn2Cc1ccccc1 | 28µM*
Cc1noc2c(NCc3ccccc3)cc(-c3cccnc3)nc12 | i
Cc1cn2nc(C(=O)NCCC3=CCCCC3)cc2c(N2CCCC2)n1 | 10µM*
Cn1cc(CN2CCC(C(=O)N3CCCC3)CC2)c(-c2ccc(C3CCCCC3)cc2)n1 | i
Cc1cc(C(=O)O)c(C)[nH]1 | i
Cn1ccc(NC(=O)C2(C)CCCc3cnc(Nc4ccccc4)nc32)n1 (stereo not drawn) | i
COc1ccccc1-c1cc2c(nc1-c1ccccc1)nc(C(=O)NCCN(C)C)n2C | 32µM*
O=C(Cn1c(=O)nc(-c2ccccc2)c2ccccc21)NCc1ccc(Cl)cc1 | i
Cc1ccccc1-c1cn(C)c(=O)n2cc(COc3ccc(Cl)cc3)nc12 | i
